{
  "source": "PubChem BioAssay AID624405",
  "about": "(Broad Institute, 2012)",
  "note": "Hit rate of the full screen: of about 1,900 compounds, about 250 (13%) were called active. Roughly 4% stayed inconclusive and do not appear here.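 The calls were made as follows: active = fitted curve reaches 40% rescue activity at or below the top valid dose, in every test run; inconclusive = test runs disagree, some active and some inactive; inactive = every run misses the threshold or moves the wrong way.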 The list is a sample of the results. Potency and affinity values are given separately.",
  "data": [
    {"assay": "suppressors of statin myotoxicity in myotubes, dose response, cell-based, C2C12 myotubes, ATP luminescence, cherry pick (AID 624405);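 also: myotubes are challenged with simvastatin at 10 µM to lower ATP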", "conditions": "C2C12 myotubes + simvastatin, 48 h, scaled: DMSO wells 0, geranylgeraniol wells 100; series mostly up to 19.5 µM; rescue activity (ATP increase): at the top concentration", "values": [
      {"smiles": "O=C(O)c1ccc(C(=O)c2ccc3c(c2)C(=O)N(Cc2ccco2)C3=O)cc1", "rescue activity (ATP increase)": "10.5% (inactive)"},
      {"smiles": "Cc1noc(C)c1S(=O)(=O)Nc1ccc2c(c1)C(=O)N([C@H](C)CO)C[C@H](C)[C@@H](CN(C)C(=O)Nc1cccc3ccccc13)O2", "rescue activity (ATP increase)": "27.1% [at 21 µM] (inactive)"},
      {"smiles": "COc1ccc(C#Cc2cnc3c(c2)C(=O)N([C@@H](C)CO)C[C@H](C)[C@H](CN(C)C(=O)Nc2cccc(OC)c2)O3)cc1", "rescue activity (ATP increase)": "-1.46% (inactive)"},
      {"smiles": "C[C@H](CO)N1C[C@H](C)[C@@H](CN(C)Cc2ccc(C(=O)Nc3ccccc3N)cc2)Oc2ccc(NC(=O)Nc3cccc4ccccc34)cc2C1=O", "rescue activity (ATP increase)": "9.69% [at 16 µM] (inactive)"},
      {"smiles": "COc1ccc(NC(=O)Nc2ccc3c(c2)C(=O)N([C@@H](C)CO)C[C@H](C)[C@H](CN(C)Cc2ccc(C(F)(F)F)cc2)OCCCC[C@@H](C)O3)cc1", "rescue activity (ATP increase)": "-38.9% (inactive)"},
      {"smiles": "COc1ccc(N=Cc2sc(O)c3ccccc23)cc1", "rescue activity (ATP increase)": "19.5% (inactive)"},
      {"smiles": "C[C@@H]1CN([C@H](C)CO)C(=O)c2cc(C3=CCCCC3)cnc2O[C@H]1CN(C)Cc1ccccc1F", "rescue activity (ATP increase)": "-23.7% (inactive)"},
      {"smiles": "Cn1c(CCN2CCCCC2)nc2cc(NC(=O)Nc3ccccc3)ccc21", "rescue activity (ATP increase)": "-7.55% (inactive)"},
      {"smiles": "CC(C(=O)N1CCCc2ccccc21)N1C(=O)c2ccccc2C1=O", "note": "(stereo unspecified)", "rescue activity (ATP increase)": "-3.35% (inactive)"},
      {"smiles": "CCN(CC)C(=O)c1ccc(NS(=O)(=O)c2ccccc2)cc1", "rescue activity (ATP increase)": "0.963% (inactive)"},
      {"smiles": "NNC(=O)COc1cccc2cccnc12", "rescue activity (ATP increase)": "37.3% (inactive)"},
      {"smiles": "O=c1[nH]c(Nc2ccccc2Cl)cc2ccccc12", "rescue activity (ATP increase)": "-28.7% (inactive)"},
      {"smiles": "CC(C)(C)C(=O)COC(=O)CNC(=O)c1ccc(Oc2ccccc2)cc1", "rescue activity (ATP increase)": "0.797% (inactive)"},
      {"smiles": "C[C@@H]1CN([C@H](C)CO)C(=O)Cc2cc(N(C)C)ccc2O[C@@H]1CN(C)Cc1ccc(Cl)c(Cl)c1", "rescue activity (ATP increase)": "34.4% (inactive)"},
      {"smiles": "Cc1ccc(S(=O)(=O)Nc2ccc3c(c2)CC(=O)N([C@@H](C)CO)C[C@@H](C)[C@H](CN(C)Cc2ccc(Cl)c(Cl)c2)O3)cc1", "rescue activity (ATP increase)": "29% (inactive)"},
      {"smiles": "C[C@@H]1CN([C@H](C)CO)C(=O)Cc2cc(NS(C)(=O)=O)ccc2O[C@@H]1CN(C)Cc1ccc(Cl)c(Cl)c1", "rescue activity (ATP increase)": "27.2% (inactive)"},
      {"smiles": "C[C@H]1CN([C@@H](C)CO)C(=O)Cc2cc(N(C)C)ccc2O[C@@H]1CN(C)Cc1ccc(Cl)c(Cl)c1", "rescue activity (ATP increase)": "22.2% [at 21 µM] (inactive)"},
      {"smiles": "C[C@@H]1CN([C@H](C)CO)C(=O)Cc2cc(NS(=O)(=O)c3ccc(Cl)cc3)ccc2O[C@H]1CN(C)Cc1ccc(Cl)c(Cl)c1", "rescue activity (ATP increase)": "32% (inactive)"},
      {"smiles": "Cc1ccc(S(=O)(=O)Nc2ccc3c(c2)CC(=O)N([C@H](C)CO)C[C@@H](C)[C@H](CN(C)Cc2ccc(Cl)c(Cl)c2)O3)cc1", "rescue activity (ATP increase)": "21.4% (inactive)"},
      {"smiles": "Cc1ccc(S(=O)(=O)Nc2ccc3c(c2)CC(=O)N([C@@H](C)CO)C[C@@H](C)[C@@H](CN(C)Cc2ccc(Cl)c(Cl)c2)O3)cc1", "rescue activity (ATP increase)": "13.8% [at 21 µM] (inactive)"},
      {"smiles": "Cc1ccc(S(=O)(=O)Nc2ccc3c(c2)CC(=O)N([C@H](C)CO)C[C@@H](C)[C@@H](CN(C)Cc2ccc(Cl)c(Cl)c2)O3)cc1", "rescue activity (ATP increase)": "26.6% (inactive)"}
    ]}
  ]
}
